Compound activity: PubChem, The Scripps Research Institute Molecular Screening Center
CHRM1 antagonist – human M1 muscarinic receptor antagonists, primary screen, CHO-K1 cells, Fluo-8 calcium fluorescence, 1536-well | CHO-K1 hM1, ACh EC80 antagonist | actives 1.3% (n = 360,000) | AID 588852, 2011 | inhibition, % at 3 µM | Muscarinic acetylcholine receptor M1 (Homo sapiens), P11229;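 active = percent inhibition above its own plate's cutoff, namely the mean of that plate's compound wells plus 3 SD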;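 note: peak over basal fluorescence ratio during 140 s after agonist addition; 0% = ACh EC80 plus DMSO and 100% = DMSO alone without agonist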
Target sequence (P11229 whole entry, looked up): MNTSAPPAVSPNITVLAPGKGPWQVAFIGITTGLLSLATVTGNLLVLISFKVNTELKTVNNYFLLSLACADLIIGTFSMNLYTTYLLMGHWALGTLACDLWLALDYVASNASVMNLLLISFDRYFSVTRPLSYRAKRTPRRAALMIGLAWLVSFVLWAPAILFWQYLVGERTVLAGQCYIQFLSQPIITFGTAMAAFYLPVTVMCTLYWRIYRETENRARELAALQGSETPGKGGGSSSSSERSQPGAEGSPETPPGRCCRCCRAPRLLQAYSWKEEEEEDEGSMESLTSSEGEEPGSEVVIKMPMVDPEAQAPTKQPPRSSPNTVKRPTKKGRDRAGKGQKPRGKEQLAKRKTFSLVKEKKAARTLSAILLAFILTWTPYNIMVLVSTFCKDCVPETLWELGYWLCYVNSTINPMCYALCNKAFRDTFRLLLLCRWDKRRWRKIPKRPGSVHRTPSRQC
CHO-K1 Ca ag – counter-screen for M1 agonists: effect in parental CHO-K1 cells | Fluo-8 calcium fluorescence; scaled to maximal ATP response, vehicle zero | activation, % at 3 µM | actives 0.48% (n = 360,000) | AID 602248, 2012; in the data active = activation above about 15%;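 note: untransfected CHO-K1 host cells lacking M1 receptor as counterscreen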
M1 PAM parental – nonselective calcium activators in parental CHO-K1 cells, primary screen, counter-screen for M1 PAM project, cell-based, Fluo-8 calcium fluorescence, full deck, 1536-well. activation, % at 3 µM. actives 0.02% (n = 360,000). ATP EC20; 0% at ATP EC20, 100% at ATP max;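 active = activation above the run cutoff, the mean activation of all test compounds plus 3 SD, cut at about 40% in these data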;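 note: peak over basal fluorescence ratio in a 140 s read after ATP addition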
M1 PAM – human M1 muscarinic receptor positive allosteric modulators, primary screen, CHO-K1 cells, Fluo-8 calcium fluorescence, 1536-well | Muscarinic acetylcholine receptor M1 (Homo sapiens), P11229 | CHO-K1 hM1, ACh EC20; 0% = ACh EC20, 100% = maximal ACh | activation, % at 3 µM | actives 0.088% (n = 360,000) | AID 588819, 2011; in the data active = activation above about 19%, passing the limit was not always enough
CHRM1 agonist – human M1 muscarinic receptor agonists, primary screen, Fluo-8 calcium fluorescence, CHO-K1 cells, HTS. Muscarinic acetylcholine receptor M1 (Homo sapiens), P11229. CHO-K1 hM1, agonist mode; 0% DMSO, 100% acetylcholine EC100. activation, % at 3 µM. actives 0.33% (n = 360,000);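 active = activation above the run's mean compound activation plus 3 SD, cut at about 16% in these data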;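 note: peak over basal fluorescence ratio within a 140 s kinetic read after compound addition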
CHO-K1 Ca antag – M1 antagonist counterscreen hit in parental CHO-K1 cells. inhibition, % at 3 µM. ATP-induced calcium, Fluo-8 fluorescence. actives 0.6% (n = 360,000). AID 602250;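 active = inhibition above a per-plate cutoff, the plate's mean sample inhibition plus 3 SD, cut at about 24% in these data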;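 note: 0% = DMSO plus EC80 ATP and 100% = DMSO alone without ATP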
An asterisk follows results filed as active; ! = not confirmed by another sample. Compounds with a hit are over-represented: about 2.3% of the library has one in this group of screens.

SMILES	CHRM1 antagonist	CHO-K1 Ca ag	M1 PAM parental	M1 PAM	CHRM1 agonist	CHO-K1 Ca antag
CS(=O)(=O)N(Cc1nc(-c2ccc(F)cc2)no1)c1ccccc1Cl	1.4	0.2	-4.6	1.7	-5.6	-8.0
Cc1c(N2C(=O)/C(=C/c3ccccc3)SC2=S)c(=O)n(-c2ccccc2)n1C	12.7	1.1	7.7	-22.1	-5.4	3.8
Cc1ccc(-c2nnn(CC(=O)N3CCN(c4ccccc4)CC3)n2)o1	-21.4	0.5	8.3	29.6*	3.5	-18.2
CCN(CC(=O)NCc1ccc(Cl)cc1)C(=O)CNS(=O)(=O)c1ccc(NC(C)=O)cc1	-12.1	0.6	26.1	8.9	-4.7	-8.1
CC(=O)Nc1ccc(CN2C(=O)C(C)(C)ON=C2c2ccc(C(F)(F)F)cc2)cc1	0.5	-0.3	-10.3	7.8	-0.2	37.2*
CC(C)CCN1CCN(C2CSCCSC2)CC1CCO (centres undefined)	14.5	-0.2	-10.1	1.4	-6.7	-2.3
O=C(CCCC(=O)c1ccccc1)NCc1ccccc1	-22.5	0.7	12.7	15.6	-5.6	-14.3
O=C(NCC(=O)N1CCN(Cc2ccc3c(c2)OCO3)CC1)c1ccccc1F	2.0	0.8	0.9	-0.1	0.4	-14.2
O=[N+]([O-])c1cnn(-c2nc(-c3cccs3)cc(C(F)(F)F)n2)c1	-4.3	1.0	-1.5	4.4	-2.7	-11.2
CN(C(=O)COc1ccccc1C(=O)NCCOc1ccccc1)c1ccccc1	49.6*	11.2	1.3	-22.1	-1.9	24.9*
CCCCn1nc(C(=O)N(CC)CC(=O)Nc2c(F)cccc2F)c2ccccc2c1=O	-6.9	2.4	4.6	3.6	-0.9	-14.3
CCN(CC)S(=O)(=O)c1cc(NC(=O)C2CCN(c3ncnc4sc(C)c(C)c34)CC2)ccc1Cl	36.5*	2.3	9.7	-12.6	-3.1	-8.2
C[C@H](O)[C@@H]1C(=O)N2CCc3ccc(-c4ccccc4)cc3[C@@H]2C[C@@H]1N(C)C(=O)c1ccc(C#N)cc1	-11.1	1.0	15.5	5.1	-1.6	-5.8
COc1ccc(CCN(C)C(=O)c2cc(-c3ccccc3)nc3ccc(C)cc23)cc1OC	12.3	3.0	-21.6	-1.6	-2.5	1.5
N#CC(C#N)c1ccnc2ccccc12	-4.2	6.5	15.9	1.1	1.2	-11.7
CCCCNc1ccc2c3c(cccc13)C(=O)N(CCCC)C2=O	90.3*	348.0*	-23.2	-26.9	295.9*	92.6*
CCN(CC)S(=O)(=O)c1cccc(C(=O)N/N=C/c2ccccc2OCC(=O)O)c1	3.1	0.7	-7.9	0.5	-3.5	-7.4
COc1ccc(CN(C)C(=O)C2CCN(C(=O)Nc3ccccc3)CC2)cc1	18.7	0.8	-27.2	-6.5	0.0	25.5*
CN(C)C(=O)CCc1ccc2c3c([nH]c2c1)[C@]1(C)[C@@H](C(=O)N2CCOCC2)C[C@H](CC(=O)NCCN2CCOCC2)C(=O)N1CC3	17.6	-0.3	-15.0	-10.1	-4.3	24.4*
CC(=O)N1CCN(Cc2nc3cc(NC(=O)c4ccccc4)ccc3n2C)CC1	-5.2	0.5	-3.0	-5.1	-1.2	8.9
COc1ccc(NC(=S)NC(=O)Cc2ccccc2)cc1	-9.6	10.2	12.3	5.3	-1.2	-0.8
COc1ccc(/C=C2\SC(=S)N(CC3CCCO3)C2=O)cc1 (centres undefined)	-12.2	0.3	-17.0	6.4	-0.3	5.5
CC(=O)Nc1c(O)nc(SCC(=O)N2CCCCC2)[nH]c1=O	-19.3	0.5	12.2	26.4*	7.8	-15.6
COc1ccccc1C1CCN(Cc2ccc(C)cc2)CC1	-8.7	18.1*	18.3	2.8	-4.7	-3.9
Cc1cccc(CN2C(=O)N/C(=C/c3ccc(C)s3)C2=O)c1	-1.9	1.5	11.8	3.1	-0.6	-4.4
SMILES	CHRM1 antagonist	CHO-K1 Ca ag	M1 PAM parental	M1 PAM	CHRM1 agonist	CHO-K1 Ca antag
CCC(NC(=S)NCc1ccc(F)cc1)c1ccc(C(C)C)cc1 (centres undefined)	96.7*	8.2	-3.7	-22.6	1.6	-0.3
Cc1ccc([N+](=O)[O-])cc1N=Cc1ccc(Br)s1	11.4	0.1	4.8	-3.0	-2.7	-6.0
COc1ccc(CNC(=O)CCNC(=O)C2CCN(S(=O)(=O)c3ccc(OC)cc3)CC2)cc1	-32.9	0.2	15.6	26.9*	0.6	-12.7
CCOC(=O)c1c(C)n(C)c2cc(-c3ccc(C)cc3)c(O)cc12	3.3	0.0	-15.9	-4.3	-4.0	27.7*
CCCOc1ccc(/C=N/NC(=O)c2ccc3c(c2)OCO3)c(OCCC)c1	-27.7	-0.1	-8.4	32.5*	3.7	-12.2
Cc1cc(C)n(C(C)CC(=O)N2CCc3ccccc32)n1 (centres undefined)	32.6*	0.6	8.8	-15.8	-4.8	-3.9
Cc1[nH]c2ccccc2c1/C=N\NC(=O)c1ccco1	-19.6	0.6	6.5	24.3*	0.7	1.6
COc1ccc(C(=O)Nc2ccc(C)cn2)cc1S(=O)(=O)N1CCCc2ccccc21	23.4*	0.8	-29.1	-13.2	-4.1	15.8
CCc1ccc(-c2nc(CSCC(=O)N3CCN(c4ccccn4)CC3)c(C)o2)cc1	14.1	5.6	-7.5	-9.7	-0.4	28.5*
N#Cc1ccsc1NC(=O)CCN1CCN(C(c2ccccc2)c2ccccc2)CC1	29.8*	0.0	3.0	-23.4	-10.8	-26.1
CS(=O)(=O)Nc1cccc(NC(=O)c2cccc3c(-c4cccc(C(N)=O)c4)coc23)c1	31.1*	3.7	6.7	-12.9	-2.0	-3.0
CC1CCCN(C(=S)NC2CCCC2)C1 (centres undefined)	-10.3	0.2	6.5	11.9	-13.0	-3.9
Cn1c(=O)[nH]c(=O)c2c1nc(N1CCN(Cc3ccccc3)CC1)n2CCSc1ncccn1	33.0*	5.1	3.0	-13.6	-5.4	4.3
CCn1cc(S(=O)(=O)N2CCCC2)cn1	-12.4	0.3	4.2	9.5	-2.3	-8.9
O=C(C(=O)N1CCCCC1)c1c(-c2ccccc2)[nH]c2ccccc12	-21.7	0.5	0.7	16.1	-0.6	-13.4
COc1ccc(N2C(=O)[C@H]3CCC=C[C@H]3[C@@H]2c2ccccc2Br)cc1	47.4*	-0.4	-11.6	-26.6	-7.9	2.9
